# The supplement of paper PMC11018630
# Counter-ions that a name gives are not always drawn. ± gives the standard deviation of the averaged measurements. The full ranking holds about 1,100 compounds; the median of “day of extracellular matrix detachment from plate” is about 16, and the lowest 2% start at about 10. The sample as a whole holds a higher share of the lowest values than the screen did.
# System: RDEB dermal fibroblasts EB71
# Assay: day of extracellular matrix detachment from plate (days); higher = delayed detachment (less fibrotic matrix)
# Conditions: compound concentration: 10 uM
row,Compound,day of extracellular matrix detachment from plate
1,C=CCc1cc(OC)c(O)c(C(=O)NCCO)c1 [Alibendol],15.7 ± 6.3
2,Nc1ccc(/N=N/c2ccccc2)c(N)n1 [Phenazopyridine HCl],13
3,C[C@@H](NCCCc1cccc(C(F)(F)F)c1)c1cccc2ccccc12 [Cinacalcet HCl],12.3 ± 1.1
4,NS(=O)(=O)c1ccc(C(=O)O)cc1 [Carzenide],12.3 ± 2.3
5,CC[C@H](C)C(=O)O[C@H]1C[C@H](O)C=C2C=C[C@H](C)[C@H](CC[C@@H](O)C[C@@H](O)CC(=O)O)[C@H]21 [Pravastatin sodium],20 ± 1.7
6,O=C(NC(Cc1cc(=O)[nH]c2ccccc12)C(=O)O)c1ccc(Cl)cc1 (stereo unspecified) [Rebamipide],15.7 ± 6.3
7,CC1(C)[C@@H](OC(=O)CCC(=O)O)CC[C@]2(C)[C@H]3C(=O)C=C4[C@@H]5C[C@@](C)(C(=O)O)CC[C@]5(C)CC[C@@]4(C)[C@]3(C)CC[C@@H]12 [Carbenoxolone Sodium],13
8,CC[C@H](C)C[C@H](C)CCCCCCCCC(=O)N[C@H]1C[C@@H](O)[C@@H](NCCN)NC(=O)[C@@H]2[C@@H](O)CCN2C(=O)[C@H]([C@H](O)CCN)NC(=O)[C@H]([C@H](O)[C@@H](O)c2ccc(O)cc2)NC(=O)[C@@H]2C[C@@H](O)CN2C(=O)[C@H]([C@@H](C)O)NC1=O [Caspofungin Acetate],18
9,CC(CCc1ccc(O)cc1)NCC(O)c1ccc(O)cc1 (stereo unspecified) [Ractopamine HCl],13
10,N#CC[C@H](C1CCCC1)n1cc(-c2ncnc3[nH]ccc23)cn1,16
11,Cc1cn(-c2cc(NC(=O)c3ccc(C)c(Nc4nccc(-c5cccnc5)n4)c3)cc(C(F)(F)F)c2)cn1 [Nilotinib (AMN-107)],30.5 ± 6
12,O=c1oc2c(O)c(O)cc3c(=O)oc4c(O)c(O)cc1c4c23 [Ellagic acid],10.3 ± 1.1
13,CCN1CCN(C(=O)N[C@@H](C(=O)N[C@@H]2C(=O)N3[C@@H]2SC(C)(C)[C@@H]3C(=O)O)c2ccccc2)C(=O)C1=O [Piperacillin Sodium],13
14,CCN1CCN(C(=O)N[C@@H](C(=O)N[C@@H]2C(=O)N3C(C(=O)O)=C(CSc4nnnn4C)CS[C@H]23)c2ccc(O)cc2)C(=O)C1=O [Cefoperazone],10.3 ± 1.1
15,CO/N=C(\C(=O)N[C@@H]1C(=O)N2C(C(=O)O)=C(CSc3nnnn3C)CS[C@H]12)c1csc(N)n1 [Cefmenoxime hydrochloride],18 ± 1.4
16,CC(C)[C@H]1C(=O)N[C@@H](CCCNC(=N)N)C(=O)NCC(=O)N[C@@H](CC(=O)O)C(=O)N[C@H](Cc2ccccc2)C(=O)N1C [Cilengitide],6
17,NC(=O)[C@@H]1CSSCCC(=O)N[C@@H](CCCCN=C(N)N)C(=O)NCC(=O)N[C@@H](CC(=O)O)C(=O)N[C@@H](Cc2c[nH]c3ccccc23)C(=O)N2CCC[C@H]2C(=O)N1 [Eptifibatide Acetate],22
18,CCCCCCCCCC(=O)N[C@@H](Cc1c[nH]c2ccccc12)C(=O)N[C@H](CC(N)=O)C(=O)N[C@@H](CC(=O)O)C(=O)N[C@@H]1C(=O)NCC(=O)N[C@@H](CCCN)C(=O)N[C@@H](CC(=O)O)C(=O)N[C@H](C)C(=O)N[C@@H](CC(=O)O)C(=O)NCC(=O)N[C@H](CO)C(=O)N[C@@H]([C@H](C)CC(=O)O)C(=O)N[C@@H](CC(=O)c2ccccc2N)C(=O)O[C@@H]1C [Daptomycin],22
19,CN1CCC(=C2c3ccccc3CCn3c(C=O)cnc32)CC1 [Alcaftadine],19.3 ± 2.5
20,O=C([O-])c1ccccc1O.[Na+] [Sodium salicylate],14
21,O=C(O[C@H]1CN2CCC1CC2)N1CCc2ccccc2[C@@H]1c1ccccc1 [Solifenacin succinate],27.3 ± 2.9

row,Compound,day of extracellular matrix detachment from plate
1,CN(C)[C@@H]1C(O)=C(C(N)=O)C(=O)[C@@]2(O)C(O)=C3C(=O)c4c(O)ccc(Cl)c4[C@@](C)(O)[C@H]3C[C@@H]12 [Chlortetracycline HCl],23 ± 6.9
2,COc1ccc(CNc2nc(N3CCC[C@H]3CO)ncc2C(=O)NCc2ncccn2)cc1Cl [Avanafil],18
3,CC[C@@H]1/C=C(\C)C[C@H](C)C[C@H](OC)[C@H]2O[C@@](O)(C(=O)C(=O)N3CCCC[C@H]3C(=O)O[C@H](/C(C)=C/[C@@H]3CC[C@H](Cl)[C@H](OC)C3)[C@H](C)[C@@H](O)CC1=O)[C@H](C)C[C@@H]2OC [Pimecrolimus],17.7 ± 4
4,CN1CCOC(c2ccccc2)c2ccccc2C1 (stereo unspecified) [Nefopam HCl],20
5,CO[C@H]1/C=C/O[C@@]2(C)Oc3c(C)c(O)c4c(O)c(c(/C=N/N5CCN(C)CC5)c(O)c4c3C2=O)NC(=O)/C(C)=C\C=C\[C@H](C)[C@H](O)[C@@H](C)[C@@H](O)[C@@H](C)[C@H](OC(C)=O)[C@@H]1C [Rifampin],12
6,"CCCS(=O)(=O)Nc1ccc(F)c(C(=O)c2c[nH]c3ncc(-c4ccc(Cl)cc4)cc23)c1F [Vemurafenib (PLX4032, RG7204)]",14 ± 1.7
7,Clc1ccc(CCC(Cn2ccnc2)Sc2c(Cl)cccc2Cl)cc1 (stereo unspecified) [Butoconazole nitrate],16
8,Nc1ccc(S(=O)(=O)Nc2ncccn2)cc1 [Sulfadiazine],12
9,Nc1ccc(S(=O)(=O)Nc2ncccn2)cc1 [Sodium sulfadiazine],18.2 ± 3.1
10,N=C(N)NC(=N)N1CCOCC1 [Moroxydine HCl],19.3 ± 6.3
11,Cc1cc(-n2c(=O)[nH]c(=O)n(C)c2=O)ccc1Oc1ccc(SC(F)(F)F)cc1 [Toltrazuril],15.7 ± 2.9
12,Clc1ccc(Nc2nnc(Cc3ccncc3)c3ccccc23)cc1 [Vatalanib (PTK787) 2HCl],25
13,"CNC(=O)[C@H](Cc1c[nH]c2ccccc12)NC(=O)[C@@H](CC(=O)NO)CC(C)C [Ilomastat (GM6001, Galardin)]",15
14,CNC(=O)[C@H](Cc1ccccc1)NC(=O)[C@H](CC(C)C)[C@H](CSc1cccs1)C(=O)NO [Batimastat (BB-94)],9 ± 1.7
15,CNC(=O)[C@@H](NC(=O)[C@H](CC(C)C)[C@H](O)C(=O)NO)C(C)(C)C [Marimastat(BB-2516)],11.7 ± 1.1
16,O=c1ccc2ccc(OCCCCN3CCN(c4cccc5sccc45)CC3)cc2[nH]1 [Brexpiprazole],17
17,CC(C)[C@H](N)C(=O)OCCOCn1cnc2c(=O)nc(N)[nH]c21 [Valaciclovir HCl],15.7 ± 6.3
18,OCCOc1ccc(/C(=C(/CCCl)c2ccccc2)c2ccccc2)cc1 [Ospemifene],13
19,Cc1ccc(C(=O)C(C)CN2CCCCC2)cc1 (stereo unspecified) [Tolperisone HCl],13
20,CCCCN1CCCCC1C(=O)Nc1c(C)cccc1C (stereo unspecified) [Bupivacaine HCl],19.3 ± 6.3
21,CO[C@H]1C[C@@H]2CC[C@@H](C)[C@@](O)(O2)C(=O)C(=O)N2CCCC[C@H]2C(=O)O[C@H]([C@H](C)C[C@@H]2CC[C@@H](OCCO)[C@H](OC)C2)CC(=O)[C@H](C)/C=C(\C)[C@@H](O)[C@@H](OC)C(=O)[C@H](C)C[C@H](C)/C=C/C=C/C=C/1C [Everolimus (RAD001)],25

row,Compound,day of extracellular matrix detachment from plate
1,CC[C@H]1[C@@H](O)[C@@H]2[C@H](CC[C@]3(C)[C@@H]([C@H](C)CCC(=O)O)CC[C@@H]23)[C@@]2(C)CC[C@@H](O)C[C@@H]12 [Obeticholic Acid],16.3 ± 1.1
2,C#C[C@]1(O)CC[C@H]2[C@@H]3CCC4=CCCC[C@@H]4[C@H]3C(=C)C[C@@]21CC [Desogestrel],17
3,Cc1cc(C#N)cc(C)c1Oc1nc(Nc2ccc(C#N)cc2)nc(N)c1Br [Etravirine (TMC125)],18
4,CC1(C)CCC(C)(C)c2cc(NC(=O)c3ccc(C(=O)O)cc3)ccc21 [Tamibarotene],19
5,C=C(c1ccc(C(=O)O)cc1)c1cc2c(cc1C)C(C)(C)CCC2(C)C [Bexarotene],9
6,Cc1ccc([C@@H]2O[C@H](CO)[C@@H](O)[C@H](O)[C@H]2O)cc1Cc1ccc(-c2ccc(F)cc2)s1 [Canagliflozin],18
7,Oc1cc(O)c(Cl)cn1 [Gimeracil],12
8,O=C(O)c1cc(/N=N/c2ccc(O)c(C(=O)O)c2)ccc1O [Olsalazine Sodium],17.3 ± 2.9
9,CC(C)NC[C@H](O)COc1ccc(CCOCC2CC2)cc1 [Levobetaxolol HCl],16 ± 3.5
10,C[C@]12CC[C@H](O)CC1=CC[C@@H]1[C@@H]2CC[C@]2(C)C(n3cnc4ccccc43)=CC[C@@H]12 [Galeterone],20 ± 1.7
11,CCOC(=O)CC(=O)N1CCSC1COc1ccccc1OC (stereo unspecified) [Moguisteine],15.3 ± 2.3
12,Clc1ccc2c(c1)CCc1cccnc1C2=C1CCNCC1 [Desloratadine],28
13,NC(=O)C(c1ccccc1)(c1ccccc1)[C@@H]1CCN(CCc2ccc3c(c2)CCO3)C1 [Darifenacin HBr],23.2 ± 7.2
14,CC(C)/N=c1\cc2n(-c3ccc(Cl)cc3)c3ccccc3nc-2cc1Nc1ccc(Cl)cc1 [Clofazimine],13
15,C[C@@H]1O[C@@H](OC[C@H]2O[C@@H](Oc3c(-c4ccc(O)c(O)c4)oc4cc(O)cc(O)c4c3=O)[C@H](O)[C@@H](O)[C@@H]2O)[C@H](O)[C@H](O)[C@H]1O [Rutin],18.3 ± 8.1
16,CNC[C@H](O)[C@@H](O)[C@H](O)[C@H](O)CO [Meglumine],12
17,O=C(O)COCCN1CCN(C(c2ccccc2)c2ccc(Cl)cc2)CC1 (stereo unspecified) [Cetirizine DiHCl],10.3 ± 1.1
18,Cc1cccc(CN2CCN(C(c3ccccc3)c3ccc(Cl)cc3)CC2)c1 (stereo unspecified) [Meclizine 2HCl],12
19,OCCOCCN1CCN(C(c2ccccc2)c2ccc(Cl)cc2)CC1 (stereo unspecified) [Hydroxyzine 2HCl],18
